Assay [1] deals with Alpha-galactosidase A (Homo sapiens) (UniProt P06280). The experiment in a line: Counterscreen for Glucocerebrosidase Inhibitors: qHTS Assay for Human alpha-Galactosidase at pH 4.5 (AID 992). The note with it: purified enzyme, fluorogenic substrate; series mostly up to 76.9 µM. In a few lines: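 Read-out is 4-methylumbelliferone fluorescence (365 nm excitation, 440 nm emission) after a pH 10 NaOH/glycine stop. Reactions held 2 nM enzyme and 80 uM substrate at pH 4.5 for 20 min at room temperature.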
Sequence of Alpha-galactosidase A (Homo sapiens) (P06280 whole entry, looked up): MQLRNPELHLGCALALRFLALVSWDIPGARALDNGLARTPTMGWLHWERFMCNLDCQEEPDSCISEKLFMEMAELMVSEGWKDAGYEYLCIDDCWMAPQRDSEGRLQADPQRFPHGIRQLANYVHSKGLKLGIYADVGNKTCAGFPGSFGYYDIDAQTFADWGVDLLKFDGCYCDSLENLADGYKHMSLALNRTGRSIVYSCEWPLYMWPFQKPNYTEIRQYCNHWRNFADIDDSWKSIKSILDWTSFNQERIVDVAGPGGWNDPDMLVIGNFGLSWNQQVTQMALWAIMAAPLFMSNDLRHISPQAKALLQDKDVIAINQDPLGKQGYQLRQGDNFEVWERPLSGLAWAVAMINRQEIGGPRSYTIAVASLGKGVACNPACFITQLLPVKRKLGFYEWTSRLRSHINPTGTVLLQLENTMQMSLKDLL
In general terms: The purpose of a counterscreen is to sort out artefacts and off-target activity.

Assay [2] deals with alpha-glucosidase (Oryza sativa, rice) (UniProt Q653V4). The assay is described as follows: Counterscreen for Glucocerebrosidase Inhibitors: qHTS Assay for Rice alpha-Glucosidase at pH 5.0 (AID 997). The settings on record: rice alpha-glucosidase enzyme activity; series mostly up to 76.9 µM. In a few lines:
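Rice alpha-glucosidase (4 nM final) with 400 uM 4-methylumbelliferyl-alpha-D-glucopyranoside in citrate buffer pH 5.0, 20 min at room temperature, stopped at pH 10; fluorescence 365/440 nm, compounds 0.7 nM–77 uM, AC50 from Hill fits.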

The target in assay [3] is Alpha-galactosidase (Coffea arabica) (UniProt Q42656). The assay is described as follows: Counterscreen for Glucocerebrosidase Inhibitors: qHTS Assay for Coffee Bean alpha-Galactosidase at pH 5.9 (AID 998). The settings on record: coffee bean alpha-galactosidase enzyme assay; series mostly up to 76.9 µM. In a few lines:
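Green coffee bean enzyme (2 nM final) was incubated with compounds (0.7 nM–77 uM) and 4-methylumbelliferyl alpha-D-galactopyranoside (80 uM) in citrate buffer pH 5.9, 20 min at room temperature. High-pH stop; fluorescence 365/440 nm; AC50 from Hill fits.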

A short description of assay [4]: Validation of Assay for Modulators of Lamin A Splicing (AID 1459; active means well fitted curve in the direction sought with a large enough effect in the signal ratio; the % refers to the signal ratio;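 further: cells exposed to compound for two days before reading; ratio rise marks activators and ratio drop marks inhibitors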). The note with it: Lamin A splicing dual RFP/GFP fluorescence reporter; series mostly up to 9.22 µM. In a few lines: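 S3 HeLa cells stably expressing a lamin A-EGFP splicing minigene and DsRed2 were seeded at 600 cells/well in Opti-MEM with 2% FBS, pin-dosed, and incubated 48 hrs at 37 °C, 5% CO2. Laser-scanning cytometry (488 nm) gave GFP/RFP total intensity ratio.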

A short description of assay [5]: qHTS Assay for Lipid Storage Modulators (AID 1519; calls by dose curve). The settings on record: Drosophila S3 cells, BODIPY lipid droplet/cell ratio, laser cytometry, cells loaded with oleic acid. In outline: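 Cells seeded at 5,000 per well were treated with compounds over a concentration series and loaded with oleic acid (400 uM, as added). Lipid droplet fluorescence (488 nm excitation, 500-530 nm channel) was read by laser-scanning cytometry and normalized to 20 uM Triacsin C.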
For orientation: In qHTS, concentration-response curves come from the screen itself.

For assay [6], the target named is DNA repair nuclease/redox regulator APEX1 (Homo sapiens) (UniProt P27695). The assay is described as follows: qHTS Validation Assay for Inhibitors of the Human Apurinic/apyrimidinic Endonuclease 1 (APE1) (AID 1705;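 further: TAMRA fluorescence gain over two minutes as APE1 cuts a quenched THF abasic duplex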). The note with it: purified APE1 endonuclease activity, fluorescence, titration; series mostly up to 57.1 µM. In outline:
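Human APE1 was preincubated with compound for 15 min at room temperature, then 50 nM (final) THF-abasic double-stranded DNA substrate bearing 5'-TAMRA and 3'-BHQ-2 was added. Incision-driven fluorescence rise (ex 525/em 598 nm) was read kinetically.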

For assay [7], the target named is Endonuclease 4 (Escherichia coli (strain K12)) (UniProt P0A6C1). The experiment in a line: Counterscreen for APE1 Inhibitors: qHTS Validation Assay for Inhibitors of Endonuclease IV (AID 1708). The note with it: E. coli endonuclease IV, DNA cleavage fluorescence; series mostly up to 57.1 µM. In outline: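 2 nM enzyme was preincubated with compounds for 15 min at room temperature in 50 mM Tris-HCl pH 7.5, 50 mM NaCl, 2 mM MgCl2, 1 mM DTT, 0.01% Tween-20. 50 nM THF-abasic TAMRA/BHQ-2 duplex substrate started the reaction.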

Assay [8] in a line: Counterscreen for APE1 Inhibitors: Fluorescent Dye Displacement Validation Assay (AID 1707). The note with it: fluorescent dye displacement from DNA; series mostly up to 57.1 µM. In outline:
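ThO 250 nM + dsDNA 50 nM (THF abasic site, 5'-TAMRA), Tris-HCl pH7.5/50mM NaCl/2 mM MgCl2/0.01% Tween-20; compounds pin-transferred; ex 480/em 540 nm endpoint. Neutral = no compound; no-DNA ThO wells = negative control.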

Assay [9] is described as follows: qHTS for differential inhibitors of proliferation of Plasmodium falciparum line 7G8 (AID 1815).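 Further: potency means the concentration at half of the fitted maximal effect; parasite growth measured after three days of incubation.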 The settings on record: Plasmodium falciparum 7G8 proliferation inhibition; series mostly up to 28.7 µM.
The nature of assay [10]: qHTS for differential inhibitors of proliferation of Plasmodium falciparum line GB4 (AID 1816).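 Further: potency means the concentration at half of the fitted maximal effect; parasite growth measured after 72 h incubation.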 The settings on record: Potency: Plasmodium falciparum GB4 proliferation inhibition; series mostly up to 28.7 µM.
Assay [11] can be described thus: qHTS for differential inhibitors of proliferation of Plasmodium falciparum line Dd2 (AID 1882). Further: potency means the concentration at half of the fitted maximal effect; nearly all actives have a fitted effect of over 65% in size. The settings on record: Potency: Plasmodium falciparum Dd2 proliferation inhibition; series mostly up to 28.7 µM. In outline: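 SYBR Green I DNA fluorescence read-out, ex 485/em 535 nm. Signals were normalized to 0.29 uM artemisinin and DMSO wells, then corrected using vehicle-only plates flanking each stack. Parasite growth ran 72 h in erythrocytes before lysis.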

Assay [12] can be described thus: qHTS for differential inhibitors of proliferation of Plasmodium falciparum line W2 (AID 1883).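 Further: potency means the concentration at half of the fitted maximal effect; parasites grown with compound for 72 h before lysis and staining.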 The note with it: Potency: Plasmodium falciparum W2 proliferation inhibition; series mostly up to 28.7 µM.
Assay [13] can be described thus: Cell Viability - LYMP2-024 (AID 988). Further: nearly all actives have a fitted effect of over 60% in size. The note with it: LYMP2-024 lymphoblastoid cell viability; series mostly up to 92.2 µM. In outline: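 Human lymphoblastoid cells (2500/well) in complete medium were preincubated 5 hr at 37 C, then exposed to compounds for 24 hr at 37 C. Intracellular ATP was read by CellTiter-Glo luminescence; AC50 from Hill-equation fits of concentration-response data.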

A short description of assay [14]: Cell Viability - LYMP2-026 (AID 989). Further: nearly all actives have a fitted effect of over 50% in size. The settings on record: LYMP2-026 lymphoblastoid cell viability, qHTS; series mostly up to 92.2 µM. In a few lines:
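Human lymphoblastoid cells (2500/well) in complete medium were preincubated 5 hr at 37 C, then exposed to compounds for 24 hr at 37 C. Cellular ATP was read by CellTiter-Glo luminescence; AC50 from Hill-equation fits of concentration-response data.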

The nature of assay [15]: Cell Viability - LYMP1-002 - Assay at 24 hr (AID 993). The note with it: LYMP1-002 lymphoblastoid cells viability; series mostly up to 92.2 µM. In a few lines:
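Human lymphoblastoid LYMP1-002 cells, 2500/well in complete medium, were treated with compounds for 24 h at 37 C; intracellular ATP was read by CellTiter-Glo luminescence. AC50 values came from Hill-equation fits of qHTS concentration-response data.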

Assay [16] is described as follows: Cell Viability - LYMP1-002 - Assay at 40 hr (AID 994). Further: nearly all actives have a fitted effect of over 60% in size. The note with it: LYMP1-002 lymphoblastoid cell viability; series mostly up to 92.2 µM. In outline:
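Human lymphoblastoid cells, 2500/well in complete medium, were preincubated 5 hr at 37 C, then exposed to compounds for 40 hr at 37 C. Intracellular ATP was read by CellTiter-Glo luminescence after 30 min at room temperature; AC50 from Hill-equation fits.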

Setting [17] is: measured here: cell count channel max response.
The mark [18] stands for this setting: measured here: lipid channel max response.

Molecules are shown by their SMILES. “And” between values parts separate entries of the source, which are not always exact repeats. Equal entries are not always repeated. Inconclusive results are not listed. Where a call stands in place of a potency, no number is given. The source made the active and inactive calls. Unless noted, the call rests on the fitted dose curve; in most records, active means well fitted curve in the direction sought with a large enough effect; inconclusive means small, poorly fitted or top-dose-only effect, or another doubt; inactive means no such curve, though single readings can be large; an effect the other way counts as inactive or inconclusive.

Sequence of Alpha-galactosidase (Coffea arabica) (Q42656 whole entry, looked up): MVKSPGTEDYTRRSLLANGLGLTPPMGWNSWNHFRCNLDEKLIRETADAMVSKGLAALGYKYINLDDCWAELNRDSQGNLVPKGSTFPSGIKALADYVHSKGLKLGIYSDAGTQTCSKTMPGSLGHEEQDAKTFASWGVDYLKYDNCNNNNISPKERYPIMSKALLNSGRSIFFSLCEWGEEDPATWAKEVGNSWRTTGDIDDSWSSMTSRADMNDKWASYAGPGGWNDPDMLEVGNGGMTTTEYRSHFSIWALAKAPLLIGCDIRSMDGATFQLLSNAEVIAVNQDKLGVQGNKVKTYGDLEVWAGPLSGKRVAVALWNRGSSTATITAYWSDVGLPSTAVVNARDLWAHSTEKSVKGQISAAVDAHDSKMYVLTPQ
Sequence of DNA repair nuclease/redox regulator APEX1 (Homo sapiens) (P27695 whole entry, looked up): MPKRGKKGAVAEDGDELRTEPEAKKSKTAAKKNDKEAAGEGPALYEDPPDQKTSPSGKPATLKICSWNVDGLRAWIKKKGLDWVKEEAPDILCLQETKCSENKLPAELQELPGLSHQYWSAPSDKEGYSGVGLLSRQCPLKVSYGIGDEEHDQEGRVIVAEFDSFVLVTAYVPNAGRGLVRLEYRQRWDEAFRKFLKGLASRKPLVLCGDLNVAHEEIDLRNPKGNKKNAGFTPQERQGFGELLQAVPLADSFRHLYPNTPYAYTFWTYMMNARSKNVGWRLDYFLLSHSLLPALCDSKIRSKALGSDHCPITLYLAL

As to `O=C(CCCN1CCC2(CC1)C(=O)NCN2c1ccccc1)c1ccc(F)cc1`, the compound was called inactive in assay [1], in assay [2], in assay [3], in assay [4] and in assay [7]. Further, the activity change, negative = inhibition was -0.907% (inactive) in assay [5] (at 25.7 µM (top of the series)) and 7.99% (inactive) in assay [5] (at 57.5 µM (top of the series)). For the same compound, the max response in [5] (setting [17]) is -5.72% and 5.19%; in assay [5] (setting [18]) it was -10.3% and 17.9%. Also, the Potency result in assay [6] is “inactive”.

In the case of `NC(=O)CS(=O)C(c1ccccc1)c1ccccc1` (stereo not drawn), in [5] (at 57.5 µM (top of the series)), the activity change, negative = inhibition is 4.67% (inactive). For the same compound, the max response in [5] (setting [17]) is 3.09%; in assay [5] (setting [18]) it was 10.7%.

Consider `CC(C)(C)NCC(O)c1ccccc1Cl` (stereo not drawn), for which the activity change, negative = inhibition in assay [5] (at 57.5 µM (top of the series)) was 6.93% (inactive) and 0.29% (inactive). For the same compound, the max response in assay [5] (setting [17]) was -1.25% and 42.1%; in assay [5] (setting [18]), 8.8% and 40.7%. Also, in assay [6], the Potency result was “inactive”. For the same compound, the call in assay [8] and in assay [7] was inactive. Besides, the Potency in assay [9] is 5.62 µM (active); in assay [10] it was 6.31 µM (active); in [11], 12.6 µM (active); in [12], 4.47 µM (active).

For `Nc1ccccc1C(=O)O`, the result in [13] and in assay [14] was inactive. Also, the Potency result in assay [15] and in [16] was “inactive” in each case.

Turning to `CN(C)CCOC(=O)COc1ccc(Cl)cc1`, the compound was classed as inactive in assay [3].

Consider `CN1C(C)(C)CCCC1(C)C`, for which the compound was called inactive in assay [3].

As for `CC(C)NC(C)C`, the outcome in assay [13] and in assay [14] was inactive. In addition, the Potency result in assay [15] and in assay [16] was “inactive” throughout.

With `NCCS(=O)(=O)O`, the compound was classed as inactive in assay [3].

As to `C[C@]12CCC(=O)C=C1CC[C@@H]1[C@@H]2CC[C@@]2(C)[C@H]1CC[C@]2(C)O`, the compound was classed as inactive in assay [13] and in [14]. For the same compound, the Potency entry in [15] and in [16] was “inactive” each time.

`C[C@H](CS)C(=O)N1CCC[C@H]1C(=O)O`: the result in assay [3] was inactive.

Regarding `CN1CCN(CC(=O)N2c3ccccc3C(=O)Nc3cccnc32)CC1`, the outcome in assay [3] was inactive.

As for `CN1CCC[C@@H]1c1cccnc1`, the call in [3] was inactive.

For the compound `Cc1ccc(Cl)c(Nc2ccccc2C(=O)O)c1Cl`, in assay [3], the result was inactive.

Take `CC(=O)O[C@H]1C(=O)[C@@]2(C)[C@H]([C@H](OC(=O)c3ccccc3)[C@]3(O)C[C@H](OC(=O)[C@H](O)[C@@H](NC(=O)c4ccccc4)c4ccccc4)C(C)=C1C3(C)C)[C@]1(OC(C)=O)CO[C@@H]1C[C@@H]2O`: the compound was classed as inactive in assay [3].

Consider `COc1ccc2[nH]cc(CCNC(C)=O)c2c1`, for which, in assay [3], the compound was classed as inactive.

With `CCOC(=O)CC(SP(=S)(OC)OC)C(=O)OCC` (stereo not drawn), the call in assay [13] and in assay [14] was inactive. For the same compound, the Potency result in [15] and in [16] was “inactive” each time.

For `O=C1NCC2(CCN(CCc3ccccc3)CC2)O1`, the compound was classed as inactive in assay [3].

`Oc1ccc(Cl)cc1`: the compound was classed as inactive in assay [13] and in assay [14]. The Potency entry in [15] and in assay [16] was “inactive” in each case.

Consider `Nc1nc2ccc(OC(F)(F)F)cc2s1`, for which the outcome in assay [3] was inactive.

Consider `C[N+](C)(C)CCOC(N)=O`, for which the call in assay [3] was inactive.

Regarding `CC(C)C(=O)c1c(C(C)C)nn2ccccc12`, the result in assay [3] was inactive.

For the compound `O=c1[nH]cnc2[nH]ncc12`, the compound was classed as inactive in [3].

With `CCCC(C)(COC(N)=O)COC(N)=O`, the compound was called inactive in [13] and in assay [14]. The Potency entry in assay [15] and in assay [16] was “inactive” each time.

On to `COc1ccc(C2CNC(=O)C2)cc1OC1CCCC1` (stereo not drawn), for which the result in [3] was inactive.

With `NC(=O)N1c2ccccc2C=Cc2ccccc21`, the outcome in assay [3] was inactive.

With `NCCCCCC(=O)O`, the compound was classed as inactive in assay [3].

As to `NCCCNCCSP(=O)(O)O`, in [3], the compound was called inactive.

For the compound `CC(C)NNC(=O)c1ccncc1`, in assay [3], the call was inactive.

Turning to `CN1C[C@H](C(=O)N[C@]2(C)O[C@@]3(O)[C@@H]4CCCN4C(=O)[C@H](Cc4ccccc4)N3C2=O)C=C2c3cccc4[nH]cc(c34)C[C@H]21`, the compound was classed as inactive in assay [14]. Moreover, the Potency entry in assay [15] and in [16] was “inactive” in each case.

Consider `COC(=O)C(c1ccccc1)C1CCCCN1` (stereo not drawn), for which, in assay [14], the call was inactive. For the same compound, the Potency entry in assay [15] and in assay [16] was “inactive” in each case.

`Nc1cc(=O)[nH]c(N)n1`: the result in [3] was inactive.

With `O=c1c(-c2ccc(O)cc2)coc2cc(O)cc(O)c12`, the compound was called inactive in assay [3].

In the case of `CNCCC=C1c2ccccc2CCc2ccccc21`, the outcome in assay [3] was inactive.

`CC(C)Cc1ccc(C(C)C(=O)O)cc1` (stereo not drawn): the result in assay [3] was inactive.

On to `C[N+](C)(C)CCCCCC[N+](C)(C)C`, for which, in [3], the compound was classed as inactive.

For `Clc1cccc(Cl)c1NC1=NCCN1`, in assay [3], the outcome was inactive.

Take `C[C@]1(O)CC[C@H]2[C@@H]3CCC4=CC(=O)CC[C@]4(C)[C@@]3(F)[C@@H](O)C[C@@]21C`: the call in assay [13] and in assay [14] was inactive. Further, the Potency entry in assay [15] and in assay [16] was “inactive” throughout.

For the compound `CCCCCCCCCCCCCCCC(=O)NCCO`, the compound was called inactive in assay [3].
